Shown are actives, neighbours in structure and some others; about 0.81% of the full set was active somewhere.
CatS block – human cathepsin S inhibition | hit rate 0.06% among 62,000 | recombinant cathepsin S, AMC dipeptide fluorescence, pooled mixtures | inhibition, %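 (tested at 5 µM per compound within 10-compound mixtures)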 | P25774; in the data active = inhibition above about 32%, passing the limit was not always enough;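 also: 0% = enzyme without compound and 100% = blank without enzyme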
BAP1 block – human BAP1 deubiquitinase inhibition; Q92560; recombinant BAP1, Ub-AMC hydrolysis fluorescence kinetic; hits give low values; calls only at 20 µM; hit rate 0.48% among 72,000;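 active = activity remaining at or below 50% of control, provided the compound also passes the data quality filters; inactive = the rest, including low values that fail the filters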;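 also: 100% = DMSO wells rate and 0% = substrate alone blank rate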
CatB mixtures – human cathepsin B inhibition by mixtures | AID 488 | hit rate 0.06% among 62,000 | Purified cathepsin B, AMC dipeptide fluorescence, compound mixtures | P07858 | inhibition, %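 (ten-compound pools at 5 µM per compound and 50 µM total)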; in the data active = inhibition above about 22%, passing the limit was not always enough;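 also: 0% = enzyme without compound and 100% = no enzyme blank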
CatL block – blocks human cathepsin L protease activity; purified cathepsin L, fluorogenic substrate, fluorescence; inhibition, %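 (tested at 10 µM)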; hit rate 0.17% among 58,000; P07711; in the data active = inhibition above about 45%;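 also: 0% = enzyme with no compound and 100% = no enzyme blank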
E coli RNAP – inhibitors of Escherichia coli RNA polymerase | P0A8V2 | E. coli RNA polymerase, fluorescence transcription assay | inhibition, %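 (tested at 10 µM)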 | hit rate 0.2% among 62,000 | AID 559; in the data active = inhibition above about 20%;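 also: 0% = enzyme without compound and 100% = no enzyme blank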
CatB inh – human cathepsin B inhibition. AID 453. inhibition, %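 (tested at 10 µM)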. purified cathepsin B, fluorogenic substrate, fluorescence. hit rate 0.1% among 63,000; in the data active = inhibition above about 21%;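 also: 0% = enzyme with no compound and 100% = no enzyme blank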
BAP1 inh confirm – BAP1 (human) enzyme inhibition, confirmed | AID 753 | shares compounds with BAP1 block | hit rate 8% among 310 | % of control activity, % at 20 µM | purified BAP1, Ub-ethyl ester hydrolysis, HPLC; hits give low values;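 active = percent of control activity at or below 60%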
* marks the source's active call; other numbers are inactive results; i = inactive; ? = inconclusive; . = no result given; + = active, no number.

SMILES	CatS block	BAP1 block	CatB mixtures	CatL block	E coli RNAP	CatB inh	BAP1 inh confirm
c1ccc(-c2cc(-c3nn4c(-c5ccco5)nnc4s3)c3ccccc3n2)cc1	3	+	-1	1	2	-2	109
N#Cc1c(/N=C/c2ccco2)oc(-c2ccccc2)c1-c1ccccc1	-2	+	6	-11	3	-2	?
Cc1csc(NC(=O)c2cc3c(s2)-c2ccccc2OC3)n1	15	+	0	-179	1	2	91
O=C(Nc1ccccc1NC(=O)NC1CCCCC1)NC1CCCCC1	-2	+	0	-1	6	-1	104
O=C(Nc1cccc2ccccc12)c1cccc(N=Cc2cc(Cl)cc([N+](=O)[O-])c2O)c1	.	i	.	.	.	.	.
Cc1ccccc1N1CCN(Cc2c(C#N)c3ccccc3n2C)CC1	-2	+	-6	-5	.	-5	74
O=C(O)CCc1ccc(-c2ccccc2)n1CC(=O)O	23	i	2	-2	2	5	.
CCOc1cc2[nH]c(=S)n(CCCCC(=O)NCc3ccco3)c(=O)c2cc1OCC	19	+	0	20	15	5	90
COC(=O)C1=C(C)NC(=O)CC1c1cccc(Cl)c1Cl (stereo not drawn)	2	i	2	.	4	6	.
CC1=C(C(=O)Nc2ccccc2)C(c2ccccc2)n2ncnc2N1 (stereo not drawn)	.	i	.	.	.	.	.
CCOC(=O)c1sc2nc(NC(=O)COc3ccccc3)sc2c1C	18	+	3	23	-3	2	78
CCOC(=O)c1nnn(-c2nonc2N)c1CSc1ccc(C)cc1	11	i	6	12	6	8	.
CCOC(=O)c1oc2ccc(S(=O)(=O)n3nc(-c4ccc(OC)cc4)cc3N)cc2c1C	4	+	3	-6	2	2	75
COc1ccc2cc(C(c3nnnn3Cc3ccccc3)N3CCCCCC3)c(=O)[nH]c2c1 (stereo not drawn)	4	+	1	36	12	5	50*
CC1CCCN(S(=O)(=O)c2ccc(NC(=O)Cn3nnc(-c4ccccc4F)n3)cc2)C1 (stereo not drawn)	-2	+	0	17	3	1	26*
Cc1cc(NC(=O)c2cc(Cl)ccc2Cl)no1	8	i	-2	18	7	4	.
CN(C1CCCCC1)S(=O)(=O)c1ccc(-n2cnnn2)cc1	-3	i	-5	-14	-7	-3	.
CCOc1ccccc1NC(=O)NC(=O)N(C1CCCCC1)S(C)(=O)=O	.	i	.	.	.	.	.
COc1cccc(CN(Cc2ccco2)C(c2ccc(F)cc2)c2nnnn2C(C)(C)C)c1 (stereo not drawn)	.	+	50	11	7	2	71
Nc1nc2ccc(C(=O)O)cc2s1	.	i	.	.	.	.	.
CCc1cc(C(=O)Cc2cnn(-c3ccccc3)c2)c(O)cc1O	-1	+	5	0	0	1	129
COc1ccc(NC(=O)c2nc[nH]c2C(=O)Nc2ccccc2C)cc1	-1	+	2	2	0	3	156
CCc1cc2cc3c(cc2nc1SCC(=O)Nc1cc(C)on1)OCO3	-11	+	-1	8	8	6	93
CCOC(=O)c1nnn(-c2nonc2N)c1COc1cc(C)c(Cl)c(C)c1	-4	+	2	-4	2	0	106
CC(=O)C1CC(CC(N)=O)C1(C)C (stereo not drawn)	.	i	.	.	.	.	.
Cc1cccc2cc(C(c3nnnn3C(C)(C)C)N3CCN(C(=O)c4ccco4)CC3)c(=O)[nH]c12 (stereo not drawn)	9	+	8	5	15	2	42*
COc1cccc2sc(=NC(=O)C3CCCCC3)n(C)c12	.	i	.	.	.	.	.
CC1=C(C(=O)Nc2ccccc2)C(c2ccc(C)o2)n2c(s/c(=C\c3ccco3)c2=O)=N1 (stereo not drawn)	9	+	0	1	11	-1	111
COc1ccccc1NC(=O)c1cc2n(n1)C(C(F)(F)F)CC(c1ccc3c(c1)OCO3)N2 (stereo not drawn)	-3	.	3	0	-2	6	.
O=C(COC(=O)c1ccc([N+](=O)[O-])cc1Cl)c1ccc(Br)cc1	.	i	.	.	.	.	.

Source: PubChem
